PubChem BioAssay (NCI)
Compounds without any hit were thinned out: in the full panel of roughly 83,000, 20% have a hit.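 Single-dose data. Exposure time 48 hours. Values below 10 considered active.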 Values without a mark were called inactive. Active and inactive are the calls of the source.

test system: HCT-116 colon; assay: NCI-60 one-dose screen, 48 h (100 = growth as untreated, 0 = no growth, -100 = all killed); conditions: 10 µM
Description: Growth inhibition of the HCT-116 human tumor cell line is measured as a screen for anti-cancer activity. Cells are grown in 96 well plates and exposed to the test compound for 48 hours. Compounds are tested at a single concentration, which is 10^-5 M for most compounds. The reported endpoint is percent growth (GI% or GIPRCNT), where numbers from 0 - 100% represent growth inhibition, and numbers from -100% - 0 represent cell death. For example, a value of 40 represents 60% growth inhibition. A value of 0 means no net growth occurred over the course of the experiment. A value of -40 indicates 40% of cells at the beginning of the experiment died by the end of the experiment. A value of -100 means all cells are dead at the end of the experiment.
NCI-60 Human Tumor Cell Lines Screen was performed using the standard one-dose NCI protocol, which is described in more detail at https://dtp.cancer.gov/discovery_development/nci-60/default.htm.
Compounds with GIPRCNT values below 10 were considered active. Activity score was based on GIPRCNT using the following formula: […]
Score is 0 for GIPRCNT values of 100 or above, 50 for GIPRCNT values of 0, and 100 for GIPRCNT values of -100.

Compound | growth
C#Cc1ccc(-n2c(/C=C/c3cc(OC)c(OC)c(OC)c3)nc3ncccc3c2=O)cc1 | 54.2%
O=C1/C(=C/c2cccs2)CCC/C1=C\c1cccs1 | 80.2%
NC(=O)C12C(=O)NC(=O)C1(C(=O)O)C21CCCC1 (stereo not given) | 101%
CNCCCNCCCN1C(=O)c2ccc3c4c(ccc(c24)C1=O)C(=O)N(CCCNCc1ccccc1OC)C3=O | -8.97% (active)
COc1c(C)c(C)c(OC)c2c1[nH]c(=O)c1c3cccnc3cn21 | 104%
CC(=O)n1nc(C(=O)OC(C)(C)C)c2cc(F)c(F)cc21 | 95%
O=S(=O)(O)C1(O)CCCCC1 | 50.9%
COc1cc(-c2cc(-c3cc(OC)c(OC)c(OC)c3)nc3nc(N)[nH]c(=O)c23)ccc1Oc1ccnc2cc(Cl)ccc12 | 16.1%
COc1ccccc1CNCCCN1C(=O)c2ccc3c4c(ccc(c24)C1=O)C(=O)N(CCCNCCNCCCN)C3=O | 1.05% (active)
Fc1cc(-c2ncc(-c3cc(F)c(F)c(F)c3)c(NC3CCCCCC3)n2)cc(F)c1F | 101%
Cc1noc(C)c1-c1ccc2nc(NC(=O)[C@H]3CCN(C#N)C3)cn2c1 | 82.1%
O=C(O)CN1C(=O)C=CC1=O | 107%
C[C@]12CC[C@H]3[C@@H](CC=C4C[C@@H](O)CC[C@@]43C)[C@@H]1CC[C@@H]2C(=O)C/C=N/O | 79.1%
CC(C)(C)c1ccc(OCCCCCCN2CCNCC2)cc1 | 8.35% (active)
O=NN(CCCl)C(=O)Nc1ccc(NC(=O)N(CCCl)N=O)cc1 | 100%
O=c1[nH]c(=O)n(C2C[C@@H](O)[C@@H](CO)O2)cc1F (stereo not given in full) | 16.8%
COc1ccc(C2C=C(c3ccc(Cl)c(Cl)c3)N=C3SC(C)=CN32)cc1 (stereo not given) | 14.4%
CCOC(=O)C1=C(Nc2ccc(OC)cc2)C(N)=NC1=N | 34.5%
COc1ccc(-c2[nH]ncc2-c2cc(OC)c(OC)c(OC)c2)cc1 | 2.61% (active)
O=C(O)CCCN1C(=O)NC2(C1=O)c1ccccc1-c1ccccc12 | 95.6%

Compound | growth
NC(=O)c1ccc(Br)o1 | 108%
CC(=O)c1ccc(NCn2nc(-c3ccc(Cl)cc3)oc2=S)cc1 | 93.3%
CCc1ccc(Nc2cc(C)nc3nc(C)nn23)cc1 | -90.7% (active)
COc1cc2ccnc(C=O)c2cc1OC | 9.15% (active)
c1ccc(CNc2nc(Nc3ccc(-c4nc5ccccc5[nH]4)cc3)c3cn[nH]c3n2)cc1 | -54.5% (active)
O=C(Nc1cccc([N+](=O)[O-])c1)NN1CCCCCC1 | 94.3%
CCCc1c(C)nc2scc(-c3ccc(Cl)cc3)n2c1=O | 99.1%
COc1ccc(/C=C2\SC(=S)N(CCCN3CCOCC3)C2=O)c(OC)c1 | 92.2%
O=C1c2cc(Cl)ccc2-c2c(O)cc(Cl)cc21 | 22.2%
Cc1ccc2oc(=O)cc(/C(=C3/C=CC=N3)c3ccc[nH]3)c2c1 | 1.45% (active)
CCCCCCCCCCCCCCCC(=O)N1CCN(C)CC1 | 57.3%
C=C[C@]1(C)C=C2C(=O)[C@@]3(O)OC(=O)[C@@]4(CCCC(C)(C)[C@H]34)[C@@]2(O)CC1 | -93.4% (active)
CC(C)C[C@H](NC(=O)Cn1ccc2ccccc2c1=O)B(O)O | 32.3%
COc1cc(CSc2nc3ccc(Cl)cc3c(=O)n2Cc2ccccc2)cc(OC)c1OC | 20.8%
C[C@@H]1N=C(c2ccc(Br)cc2)Nc2nc3ccccn3c2C1=O | 29.2%
Cc1c(C(=O)N[C@H](CO)Cc2ccccc2)[nH]c2ccc(Cl)cc2c1=O | 97.4%
O=C(CCc1ccccc1)N1CCN(C(=O)CCc2ccccc2)CC1 | 99.6%
COCCOC(=O)NC(=O)Nc1ccc(/C(=N/O)c2ccc(Cl)cc2)cc1 | 4.17% (active)
Cc1[nH]nc2c(=S)[nH]c(=O)[nH]c12 | 105%
C/C(=N\NC(N)=S)C(C)(C)O | 6.43% (active)
